Bioassay records deposited in PubChem BioAssay by National Center for Advancing Translational Sciences (NCATS).
WRN inhibitor – blocks human WRN helicase; Q14191; WRN helicase unwinding, fluorescent forked duplex, kinetic; Potency, µM (top dose mostly 114 µM), hits mostly inhibitors; 360,000 tested, 0.46% active; AID 651768; also: nearly all actives have a fitted effect of over 55% in size
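Enzyme (20 nM final) and test compound sit together 15 min at room temperature before substrate addition. Substrate is a single-forked duplex oligonucleotide (100 nM) labelled with fluorophore and quencher, with 2 mM ATP; helicase unwinding raises red fluorescence, read kinetically.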
POLH inh – DNA polymerase eta (human) inhibition; recombinant Pol eta, fluorescent DNA replication assay; 390,000 tested, 1.2% active; Q9Y253; Potency, µM (top dose mostly 114 µM), usual class: inhibitors; AID 588591
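Pol eta (10 nM) was preincubated with compounds for 15 min at room temperature, after which fluorescent replication substrate (50 nM final) was added to start the reaction. Fluorescence was read kinetically at 0 and 10 min.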
Pol kappa inh – DNA polymerase kappa (human) inhibition | Potency, µM (series often up to 107 µM), usual class: inhibitors | purified Pol kappa, fluorescent DNA synthesis assay, 10 min | AID 588579 | 400,000 tested, 0.53% active
Target sequence (Q9UBT6 whole entry, looked up): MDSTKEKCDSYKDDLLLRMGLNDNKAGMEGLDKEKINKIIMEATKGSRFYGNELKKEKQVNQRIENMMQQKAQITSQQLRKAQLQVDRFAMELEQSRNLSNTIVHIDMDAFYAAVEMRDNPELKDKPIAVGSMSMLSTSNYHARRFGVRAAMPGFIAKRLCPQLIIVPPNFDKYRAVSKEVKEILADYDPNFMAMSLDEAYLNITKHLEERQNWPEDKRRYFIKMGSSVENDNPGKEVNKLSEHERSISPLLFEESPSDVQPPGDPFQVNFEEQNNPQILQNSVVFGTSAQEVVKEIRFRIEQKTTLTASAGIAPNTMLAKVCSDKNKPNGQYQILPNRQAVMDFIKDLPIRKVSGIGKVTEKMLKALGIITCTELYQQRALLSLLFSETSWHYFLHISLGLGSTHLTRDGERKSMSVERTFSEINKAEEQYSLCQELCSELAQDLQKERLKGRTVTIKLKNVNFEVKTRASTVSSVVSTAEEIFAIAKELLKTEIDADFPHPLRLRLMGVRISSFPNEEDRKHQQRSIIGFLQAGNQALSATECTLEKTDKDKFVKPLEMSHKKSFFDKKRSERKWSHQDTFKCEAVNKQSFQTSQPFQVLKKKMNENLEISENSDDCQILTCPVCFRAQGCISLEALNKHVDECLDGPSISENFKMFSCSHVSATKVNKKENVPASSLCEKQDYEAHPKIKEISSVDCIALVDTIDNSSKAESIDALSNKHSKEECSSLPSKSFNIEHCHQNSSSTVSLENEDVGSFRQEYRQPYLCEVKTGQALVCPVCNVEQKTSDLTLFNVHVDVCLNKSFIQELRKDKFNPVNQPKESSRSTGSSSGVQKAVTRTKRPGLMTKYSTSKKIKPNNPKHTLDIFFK
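Readout: fluorescence, taken kinetically at 0 and 10 min. Conditions: 10 nM Pol kappa, 15 min RT compound preincubation, 50 nM substrate final. Controls: enzyme-free buffer wells.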
POLI inh – DNA polymerase iota (human) inhibition. Q9UNA4. Pol iota fluorescent replication assay, 10 min. Potency, µM (highest dose often 115 µM), most hits filed as inhibitors. 390,000 tested, 1% active. AID 588590
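Pol iota at 10 nM preincubated 15 min with compounds at room temperature; reaction started with fluorescent substrate, 50 nM final. Fluorescence read kinetically at 0 and 10 min; buffer-only wells as negative control.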
Pol beta inh – blocks human DNA polymerase beta activity; Pol beta primer extension/strand displacement, fluorescence kinetic; Potency, µM (doses to about 114 µM), hits mostly inhibitors; 340,000 tested, 1.3% active; P06746
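Reaction started by 50 nM substrate onto compound-treated Pol beta (10 nM, 15 min preincubation, room temperature); plates read at 0 min and 10 min. Normalized concentration-effect data fitted by four-parameter Hill equation.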
FEN1 inhibitor – blocks human flap endonuclease 1; P39748; Recombinant FEN1 flap cleavage, fluorescence, 15 min; Potency, µM (highest dose often 114 µM), actives largely listed as inhibitors; 390,000 tested, 0.35% active; AID 588795; also: nearly all actives have a fitted effect of over 65% in size
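Read-out was taken twice, immediately and after 15 min, following addition of 50 nM substrate to 10 nM FEN1 that had sat with test compound for 15 min at room temperature. Curves came from a four-parameter Hill model.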
Hits are given with their value; 0 = inactive; ? = inconclusive; - = no result shown; [ ] = another dose, or the depositor's remark. Rows were chosen to be rich in hits. Some 2.4% of all compounds tested hit in one or more screens of this group. Calls follow the shape of the dose curve; as a rule, active = well fitted curve in the direction sought with a large enough effect; inconclusive = small, poorly fitted or top-dose-only effect, or another doubt; inactive = no such curve, though single readings can be large; an effect the other way counts as inactive or inconclusive.

SMILES	WRN inhibitor	POLH inh	Pol kappa inh	POLI inh	Pol beta inh	FEN1 inhibitor
CC(=O)N(C(C)=O)N1C(=O)/C(=C/c2ccc(Cl)cc2)SC1=S	?	28.2µM	0	25.1µM	?	?
Cc1ccc(C2C(C#N)=C(N)N(c3cccnc3)C3=C2C(=O)CCC3)s1 (stereo not given)	0[11.6 µM]	56µM	0	?	?	0
O=C(NCCc1ccc(Cl)cc1)c1c2c(nc3ccccc13)C(=O)N(C1CCCCC1)C2	-	0	0	0	0	0
CCCCN1CC(O)=C(c2nc(-c3ccc(Br)cc3)cs2)C1=N	0	?	0	0	5µM	0
CCN(CC)CCn1c2ccccc2c2nc3ccccc3nc21	0[11.6 µM]	0	?	?	?	25µM
CC[C@H](C)[C@H](NC(=O)[C@H](CCC(=O)O)NC(=O)[C@@H](N)CO)C(=O)N[C@@H](CCC(N)=O)C(=O)N[C@@H](CC(C)C)C(=O)N[C@@H](CCSC)C(=O)N[C@@H](Cc1cnc[nH]1)C(=O)N[C@@H](CC(N)=O)C(=O)N[C@@H](CC(C)C)C(=O)NCC(=O)N[C@@H](CCCCN)C(=O)N[C@@H](Cc1cnc[nH]1)C(=O)N[C@@H](CC(C)C)C(=O)N[C@@H](C)C(=O)N[C@@H](CO)C(=O)N[C@H](C(=O)N[C@@H](CCC(=O)O)C(=O)N[C@@H](CCCNC(=N)N)C(=O)N[C@@H](CCSC)C(=O)N[C@@H](CCC(N)=O)C(=O)N[C@@H](Cc1c[nH]c2ccccc12)C(=O)N[C@@H](CC(C)C)C(=O)N[C@@H](CCCNC(=N)N)C(=O)N[C@@H](CCCCN)C(=O)N[C@@H](CCCCN)C(=O)N[C@@H](CC(C)C)C(=O)N[C@@H](CCC(N)=O)C(=O)N[C@@H](CC(=O)O)C(=O)N[C@H](C(=O)N[C@@H](Cc1cnc[nH]1)C(=O)N[C@@H](CC(N)=O)C(=O)N[C@@H](Cc1ccccc1)C(=O)O)C(C)C)C(C)C	-	-	0	-	-	-
COc1ccc(OC)c(/C=N/NC(=O)c2ccc3nc[nH]c3c2)c1	0	0	0	0	0	0
CCCCCCCCCCCCN1[C@@H](CC(=O)O)c2cc(C(F)(F)F)ccc2S1(=O)=O	0	44.7µM	?	?	-	0
Cc1cc2c(=O)c(C(=O)c3ccncc3)cn(CC(=O)Nc3cccc(C)c3C)c2cc1C	-	0	0	?	39.8µM	0
COc1ccc2cc3cc(C(=O)N4CCN(c5cccc(Cl)c5)CC4)sc3nc2c1	-	0	0	0	0	0
O=C(CSc1ccsc1[N+](=O)[O-])NC1CCCC1	0[11.6 µM]	56µM	0	45µM	?	0
O=C(CN1C(=O)S/C(=C\c2cc(Cl)c(O)c(Cl)c2)C1=O)Nc1ccccc1	0[11.6 µM]	?	0	?	0	0
N#CC1=C(N)SC(N)=C(C#N)C1c1ccoc1	-	-	-	-	7.08µM	-
CCOc1ccc(NC(=O)Cn2c(=O)n(CCc3ccccc3)c(=O)c3c4c(sc32)CN(C(C)=O)CC4)cc1	-	0	0	0	0	0
Cc1ccc(OCC(=O)c2ccc(Cl)s2)c([N+](=O)[O-])n1	0	?	?	?	25.1µM	0
O=C(CSC1=Nc2ccccc2C2=NC(Cc3ccccc3)C(=O)N12)Nc1ccccc1C(F)(F)F (stereo not given)	-	0	0	0	0	0
O=c1cc(CN2CCN(c3ccccc3)CC2)nc2scc(-c3ccccc3)n12	0	0	0	56.2µM	39.8µM	0
CCOc1ccc(-n2ccnc2SCC(=O)Nc2nc3ccc(C)cc3s2)cc1	-	89.1µM	0	0	25.1µM	0
O=[N+]([O-])c1ccc(Sc2cccc[n+]2[O-])c2nonc12	16µM	4.5µM	32µM	3.5µM	20µM	22µM
COc1cccc(/C=C/c2ccnc3ccccc23)c1OC	-	-	0	0	-	0
C(=N\Nc1nc2ccccc2s1)/c1cccs1	0	0	0	0	0	0
CCCCn1cc(S(=O)(=O)c2ccc(C)c(C)c2)c(=O)c2cc(F)c(N(CC)CC)cc21	-	0	0	0	0	0
COc1cc(/C=C2/CC/C(=C/c3ccc(O)c(OC)c3)C2=O)ccc1O	0	35.5µM	?	39.8µM	17.8µM	?
O=C(CN1C(=O)C(c2ccc(F)cc2)=NC12CCCCCC2)Nc1ccccc1Cl	-	0	0	0	0	0
COc1ccc(S(=O)(=O)N2CCN(c3ccccc3F)CC2)cc1-c1noc(C)n1	-	0	0	0	8.9µM	?
SMILES	WRN inhibitor	POLH inh	Pol kappa inh	POLI inh	Pol beta inh	FEN1 inhibitor
Cc1cccn2c(=O)cc(COc3ccc(NC(=O)COc4ccc(F)cc4)cc3)nc12	-	0	0	0	0	0
O=C(COC(=O)Cc1c(Cl)cccc1Cl)NCc1ccco1	0[11.6 µM]	35µM	?	45µM	-	0
Nc1ccc(Cc2ccc(N)c(C(=O)O)c2)cc1C(=O)O	0	0	0	0	0	0
O=C1c2ccccc2NC(c2cccc(F)c2)N1Cc1ccco1 (stereo not given)	0	0	0	0	7.9µM	0
O=C(NCC1(c2ccccc2)CCCC1)C(=O)Nc1cccc(Br)c1	-	0	0	0	0	0
CCN(CCCNC(=O)c1cc2cc3ccc(OC)cc3nc2s1)c1ccccc1	-	?	79µM	79µM	11µM	0
O=C1/C(=C/c2ccc(O)c([N+](=O)[O-])c2)SC(=S)N1Cc1ccccc1	0	?	0	0	0	0
Cc1cc(C)c(NC(=O)c2c(C)oc3c2C2=NCCN2C=N3)c(C)c1	-	0	0	0	0	0
CCOC(=O)c1sc(NC(=O)c2nc3ncccn3n2)c(C(=O)OC)c1C	-	0	0	0	0	0
COc1ccc(OC)c(CCNC(=O)c2cnn(-c3ccccc3)c2-n2cccc2)c1	-	0	0	0	0	0
COc1ccc2nc(-c3ccco3)c(-c3ccco3)nc2c1	45µM	3.2µM	?	?	22µM	?
CCSc1ncc(Cl)c(C(=O)N(Cc2ccc(N(C)C)cc2)Cc2ccco2)n1	-	-	0	0	0	0
Cc1cc(C)c2nc(-c3ccccn3)cc(C(=O)NCc3cc(C)n(C)n3)c2c1	0	0	0	0	39.8µM	0
N/C(=N\OC(=O)Cc1cccs1)c1ccccc1	0	16µM	0	0	0	0
COc1cc(C=O)ccc1OCCOCCOc1ccc(Cl)cc1Cl	0	0	0	0	-	0
Cc1ccc(/C(N)=N/OC(=O)Cc2cccs2)cc1	0	0	0	0	0	0
COc1cc(/C=C/C(=O)c2c(O)ccc3c(C)cc(=O)oc23)ccc1O	0	?	0	12.6µM	0	0
C=C1C=C(C(F)F)n2ncc(C(=O)NCc3ccc(F)cc3)c2N1	-	-	0	0	-	0
O=C(OCCOCCO)c1ccccc1Nc1cccc(C(F)(F)F)c1	-	-	0[12 µM]	-	-	-
O=C(c1cnccn1)N1CCC[C@@]2(CCN(c3cccc(-c4ccccc4)c3)C2)C1	-	-	0	-	-	-
CC12CN3CC(c4ccccc4)(CN(C1)C3c1ccc(Cl)cc1)C2=O (stereo not given)	-	0	0	0	0	0
O=C1C=C(O)CC(c2cccs2)C1 (stereo not given)	0	0	0	?	28µM	0
CC(Sc1ccsc1[N+](=O)[O-])C(=O)NCc1ccco1 (stereo not given)	0	39.8µM	?	?	22.4µM	0
COc1ccc(/C=C2\COc3ccccc3C2=O)cc1OC	0[11.6 µM]	?	0	25.1µM	0	0
CCc1nnc(NS(=O)(=O)c2ccc(NC(=S)NC(=O)/C=C/c3ccccc3)cc2)s1	?	71µM	0	?	0	0
